PubChem BioAssay (EPA / NIEHS)
Where “and” joins values, the source holds several entries; their conditions need not be identical. Identical values can stand only once. Calls of active or inactive are those of the source. How the source made its calls: active means hit-call score of the fitted dose curve at least 0.9, where 1 is the maximum; inactive means score below 0.9.

Experiments:
[1] = read-out: C-C motif chemokine 2 (Homo sapiens) (UniProt P13500); experiment: BSK_KF3CT_MCP1: BioMAP Diversity Plus: KF3CT Assay for Monocyte Chemoattractant Protein 1 (MCP1/CCL2) Biomarker Activity (AID 2283073); conditions: primary human keratinocytes with fibroblasts; actives raise or lower the signal
How it was run: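 Human keratinocyte–foreskin fibroblast co-culture; MCP-1 measured by ELISA 24 h after dosing. Bidirectional fit vs DMSO; cytotoxicity tracked by SRB total protein in parallel cultures.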

[2] = read-out: Matrix Metallopeptidase 9 (MMP9), MMP9 (gene 4318); experiment: BSK_KF3CT_MMP9: BioMAP Diversity Plus: KF3CT Assay for Matrix Metallopeptidase 9 (MMP9) Biomarker Activity (AID 2283074); conditions: primary human keratinocytes with fibroblasts; actives raise or lower the signal;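 on AC50: MMP9 protein level quantified by ELISA in the co-culture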
How it was run: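 MMP-9 quantified by ELISA after 24 h chemical treatment of primary human skin keratinocyte/fibroblast co-cultures; gain or loss fitted against DMSO, with parallel SRB staining (0.1% SRB, 560 nm) for overt cytotoxicity.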

[3] = read-out: urokinase plasminogen activator (uPA), PLAU (gene 5328); experiment: BSK_KF3CT_uPA: BioMAP Diversity Plus: KF3CT Assay for urokinase plasminogen activator (uPA) Biomarker Activity (AID 2283075); conditions: primary human keratinocytes with fibroblasts; actives raise or lower the signal
How it was run: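 ELISA read-out of uPA 24 h after dosing human skin keratinocytes co-cultured with foreskin fibroblasts. Signal change fitted both ways relative to DMSO; sulforhodamine B on parallel cultures marks overt cytotoxicity.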

CD40, CD40 (gene 958) = experiment: BSK_LPS_CD40: BioMAP Diversity Plus: LPS Assay for CD40 Biomarker Activity (AID 2283076); conditions: primary human HUVEC with PBMC; actives raise or lower the signal
How it was run: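 HUVEC plus PBMC co-culture stimulated with LPS; CD40 quantified by ELISA 24 h after compound dosing. Fitting was bidirectional relative to DMSO. SRB staining of parallel cultures flagged overt cytotoxicity.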

[4] = read-out: E-selectin (Homo sapiens) (UniProt P16581); experiment: BSK_LPS_Eselectin: BioMAP Diversity Plus: LPS Assay for Eselectin Biomarker Activity (AID 2283077); conditions: primary human HUVEC with PBMC; actives raise or lower the signal
How it was run: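 Human umbilical vein endothelial cells co-cultured with PBMC under LPS stimulation; cell-surface E-selectin measured by ELISA 24 h after dosing. Change in either direction versus DMSO, with SRB total-protein staining in parallel cultures for cytotoxicity.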

[5] = read-out: Interleukin-8 (IL8), CXCL8 (gene 3576); experiment: BSK_LPS_IL8: BioMAP Diversity Plus: LPS Assay for Interleukin-8 (IL8) Biomarker Activity (AID 2283078); conditions: primary human HUVEC with PBMC; actives raise or lower the signal
How it was run: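 Human umbilical vein endothelial cells co-cultured with PBMC, LPS-stimulated, exposed to compound for 24 h. IL-8 quantified by ELISA; fitted in both directions against DMSO, with SRB total-protein staining of parallel cultures for cytotoxicity.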

[6] = BSK_LPS_SRB: Viability Assessment in the BioMAP Diversity Plus: LPS Assay (AID 2283079); conditions: primary human HUVEC with PBMC;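 further: total protein by sulforhodamine B absorbance as a cytotoxicity measure; measured one day after compound addition; fitted in both directions against DMSO so loss or gain of signal counts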
How it was run: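 Co-culture of human umbilical vein endothelial cells and PBMC, read 24 h after dosing. Total protein by 0.1% SRB staining after 10% TCA fixation, absorbance at 560 nm; bidirectional fit against DMSO.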

[7] = read-out: Interleukin-1 alpha (IL1a), IL1A (gene 3552); experiment: BSK_LPS_IL1a: BioMAP Diversity Plus: LPS Assay for Interleukin-1 alpha (IL1a) Biomarker Activity (AID 2283080); conditions: primary human HUVEC with PBMC; actives raise or lower the signal
How it was run: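 Human umbilical vein endothelial cells co-cultured with PBMC and stimulated with LPS; IL-1a measured by ELISA 24 h after dosing. Bidirectional fitting against DMSO; cytotoxicity checked by SRB staining in parallel cultures.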

[8] = read-out: Monocyte Chemoattractant Protein-1 (MCP1), CCL2 (gene 6347); experiment: BSK_LPS_MCP1: BioMAP Diversity Plus: LPS Assay for Monocyte Chemoattractant Protein-1 (MCP1) Biomarker Activity (AID 2283081); conditions: primary human HUVEC with PBMC; actives raise or lower the signal;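 on AC50: secreted MCP-1 protein quantified by ELISA in culture supernatant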
How it was run: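 Human umbilical vein endothelial cells co-cultured with PBMC, LPS-stimulated; secreted MCP-1 measured by ELISA 24 h after compound addition. Bidirectional curve fitting against DMSO baseline; SRB total-protein staining in parallel cultures for cytotoxicity.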

[9] = BSK_LPS_PGE2: BioMAP Diversity Plus: LPS Assay for Prostaglandin E2 (PGE2) Biomarker Activity (AID 2283082); conditions: primary human HUVEC with PBMC; actives raise or lower the signal;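 on AC50: secreted prostaglandin E2 measured by ELISA in LPS-stimulated co-culture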
How it was run: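 Compounds were added to the LPS co-culture of endothelium and PBMC, and PGE2 was measured by ELISA after 24 h. Responses in either direction were fitted with DMSO as baseline.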

Measured: AC50

Chain of E-selectin (Homo sapiens) (P16581 whole entry, looked up): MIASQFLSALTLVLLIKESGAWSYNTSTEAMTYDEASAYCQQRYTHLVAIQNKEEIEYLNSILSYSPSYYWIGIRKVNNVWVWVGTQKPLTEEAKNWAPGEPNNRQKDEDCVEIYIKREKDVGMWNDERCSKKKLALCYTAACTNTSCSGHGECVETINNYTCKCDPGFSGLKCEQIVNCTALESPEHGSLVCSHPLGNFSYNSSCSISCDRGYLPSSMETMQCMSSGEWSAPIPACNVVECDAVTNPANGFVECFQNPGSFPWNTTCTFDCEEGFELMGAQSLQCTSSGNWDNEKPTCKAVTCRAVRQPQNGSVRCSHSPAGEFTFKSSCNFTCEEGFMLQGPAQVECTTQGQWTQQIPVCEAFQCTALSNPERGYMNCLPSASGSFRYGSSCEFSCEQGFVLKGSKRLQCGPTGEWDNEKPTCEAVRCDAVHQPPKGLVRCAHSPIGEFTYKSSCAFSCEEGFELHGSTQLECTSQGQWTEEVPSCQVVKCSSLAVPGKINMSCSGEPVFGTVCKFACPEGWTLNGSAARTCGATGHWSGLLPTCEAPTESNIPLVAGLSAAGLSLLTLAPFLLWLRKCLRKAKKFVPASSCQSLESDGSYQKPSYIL

CC(C)(C)[C@@H](O)[C@@H](Cc1ccc(Cl)cc1)n1cncn1
active: [7] 3.97 µM
inactive: [1] | [2] | [3] | CD40, CD40 (gene 958) | [4] | [5] | [6] | [8] | [9]

CCOC(=O)c1ccc(O)cc1
inactive: [1] | [2] | [3] | CD40, CD40 (gene 958) | [4] | [5] | [6] | [7] | [8] | [9]

O=C(O)c1ccccc1
inactive: [1] | [2] | [3] | CD40, CD40 (gene 958) | [4] | [5] | [6] | [7] | [8] | [9]

O=C(O)C1(C(=O)Nc2ccc(Cl)cc2Cl)CC1
active: [9] 7.72 µM
inactive: [1] | [2] | [3] | CD40, CD40 (gene 958) | [4] | [6] | [7] | [8]

CCCCOC(=O)C(C)Oc1ccc(Oc2ccc(C(F)(F)F)cn2)cc1 (configuration not stated)
inactive: [1] | [2] | [3] | CD40, CD40 (gene 958) | [4] | [5] | [6] | [7] | [8] | [9]

CCC(C)OC(=O)N1CCCCC1CCO (configuration not stated)
inactive: [1] | [2] | [3] | CD40, CD40 (gene 958) | [4] | [5] | [6] | [7] | [8] | [9]

CCCCCOC(=O)COc1cc(N2C(=O)C3=C(CCCC3)C2=O)c(F)cc1Cl
inactive: [1] | [3] | [4] | [6] | [7] | [8] | [9]
active: [2] 20 µM | CD40, CD40 (gene 958) 16 µM | [5] 20 µM

COC(=O)c1ccc(I)cc1S(=O)(=O)NC(=O)Nc1nc(C)nc(OC)n1
inactive: [1] | [2] | [3] | CD40, CD40 (gene 958) | [4] | [6] | [7] | [8] | [9]

CCOC(=O)[C@H](C)Oc1ccc(Oc2nc3ccc(Cl)cc3o2)cc1
active: [9] 8.85 µM
inactive: [1] | [2] | [3] | CD40, CD40 (gene 958) | [4] | [5] | [6] | [7] | [8]

S=C(S)NCCNC(=S)S.[Mn+2].[S-]C([S-])=NCCN=C([S-])[S-].[Zn+2]
inactive: [1] | [2] | [3] | CD40, CD40 (gene 958) | [4] | [6] | [7] | [8] | [9]

C[C@]12CC[C@@H]3c4ccc(O)cc4C[C@@H](CCCCCCCCCS(=O)CCCC(F)(F)C(F)(F)F)[C@H]3[C@@H]1CC[C@@H]2O (some centres not stated)
inactive: [1] | [2] | [3] | CD40, CD40 (gene 958) | [4] | [5] | [6] | [7] | [8] | [9]

CCN(Cc1c(F)cccc1Cl)c1c([N+](=O)[O-])cc(C(F)(F)F)cc1[N+](=O)[O-]
active: CD40, CD40 (gene 958) 9.02 µM | [5] 13.6 µM | [6] 14.1 µM
inactive: [1] | [2] | [3] | [4] | [7] | [8] | [9]

C#C[C@]1(O)CC[C@H]2[C@@H]3CCC4=CC(=O)CC[C@@H]4[C@H]3CC[C@@]21CC
active: [9] 2.43 µM
inactive: [1] | [2] | [3] | CD40, CD40 (gene 958) | [4] | [6] | [7] | [8]

N#CSCSc1nc2ccccc2s1
active: [1] 2.31 µM and 11.1 µM | [2] 10.6 µM and 10.3 µM | [3] 6.91 µM and 11.5 µM | CD40, CD40 (gene 958) 1.9 µM and 5.14 µM | [4] 3.96 µM and 8.13 µM | [5] 5.09 µM and 9.38 µM | [6] 8.07 µM and 9.64 µM | [7] 1.51 µM and 4.83 µM | [8] 6.17 µM and 6.23 µM | [9] 1.9 µM and 2.28 µM

C[C@]12C[C@H](O)[C@H]3[C@@H](CCC4=CC(=O)CC[C@@]43C)[C@@H]1CC[C@@H]2C(=O)CO
inactive: [1] | [2] | [3] | CD40, CD40 (gene 958) | [4] | [5] | [6] | [7] | [8] | [9]

CCCCCCC(C)OC(=O)COc1nc(F)c(Cl)c(N)c1Cl (configuration not stated)
active: [3] 20 µM | CD40, CD40 (gene 958) 29.9 µM | [4] 30.7 µM | [5] 36.8 µM | [6] 38.4 µM | [8] 31 µM | [9] 20.3 µM
inactive: [1] | [2]

CCCOC(=O)NCCCN(C)C
inactive: [1] | [2] | [3] | CD40, CD40 (gene 958) | [4] | [6] | [7] | [8] | [9]

CC1(C)C(C=C(Cl)Cl)C1C(=O)OCc1cccc(Oc2ccccc2)c1 (configuration not stated)
inactive: [1] | [2] | [3] | CD40, CD40 (gene 958) | [4] | [7] | [8]
active: [6] 6.14 µM | [9] 4.13 µM

COC(=O)c1ccccc1C(=O)O
active: [1] 726 nM
inactive: [2] | [3] | CD40, CD40 (gene 958) | [4] | [6] | [7] | [8] | [9]
